# An excerpt weighted towards active compounds, which were near 0.71% of everything screened.
# TR SRC2 fluor cs – Texas Red fluorescence interference in TRb-SRC2 counter-screen; TRb/SRC2 Texas Red total fluorescence interference; Potency, µM (series often up to 106 µM), without a hit: at the top dose fluorescence change, negative = quenching; actives 0.29% (n = 280,000); active = well fitted curve in either direction with a large enough effect; inconclusive = small, poorly fitted or top-dose-only effect; note: % is set by controls: 0 for no effect and ±100 for the full control effect
#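 Flags fluorescent or light-absorbing compounds by total fluorescence, S + 2P, at 555 nm excitation and 632 nm emission. Mixture: 20 nM Texas Red SRC2 peptide, 0.6 uM human TRb LBD, 1 uM T3, 5% DMSO; compound exposure 5 h at ambient temperature.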
# TRb-SRC2 inh – TRbeta-SRC2 interaction inhibition; P10828; TRbeta-SRC2 peptide binding, fluorescence polarization; receptor liganded with 1 µM T3; Potency, µM (series often up to 106 µM), inactives show top-dose activity change, negative = inhibition, most hits filed as inhibitors; actives 0.065% (n = 280,000);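 note: plate controls were bound peptide for no effect and peptide without receptor for full effect; nearly all actives have a fitted effect of over 50% in size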
#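 Compounds were added to 0.6 uM TRb ligand-binding domain and 20 nM Texas Red-labeled SRC2 peptide in Tris buffer containing 1 uM T3, incubated 5 hr at ambient temperature, then read by fluorescence polarization.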
# BLM inh – blocks DNA unwinding by human BLM helicase | actives 0.2% (n = 350,000) | P54132 | Potency, µM (titrated, usually from 56.1 µM), for the others: at the highest dose activity change, negative = inhibition, actives largely listed as inhibitors | recombinant BLM DNA unwinding, fluorescence dequenching | AID 2528;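 note: plate controls were vehicle for no effect and no enzyme for full effect; nearly all actives have a fitted effect of over 35% in size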
# RECQ1 inh-1 – RECQ1 (human) helicase inhibition. Potency, µM (doses to about 57.3 µM), for inactives: at the highest dose activity, negative = inhibition, most hits filed as inhibitors. RECQ1 DNA unwinding, red fluorescence kinetic read. AID 2549. actives 0.54% (n = 240,000);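 note: plate controls were vehicle for no effect and no enzyme for full effect; nearly all actives have a fitted effect of over 30% in size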
#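 RECQ1T1 50 nM; forked duplex (20 bp + 30-nt ss tails) 200 nM, ATP 2 mM final; pH 8.0, 2 mM MgCl2, 2.5 ug/ml poly(dI-dC); 15 min compound preincubation; discontinuous kinetic read over 2 h at RT.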
# ERG-DNA inh – ERG Ets/DNA interaction inhibition; fluorescence polarization, His-ERG Ets domain / labelled DNA; actives 0.028% (n = 370,000); Potency, µM (highest dose often 76.9 µM), inactives show at the top dose FP activity, negative = inhibition, actives largely listed as inhibitors; AID 624246; P11308; active = well fitted inhibition curve with a large enough effect in the polarisation, with a control signal flat; inconclusive = small, poorly fitted or top-dose-only effect, or effect the other way, or a change in a side signal; inactive = no such curve, though single readings can be large or run the other way; the % refers to the polarisation;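 note: polarization taken with two DNA probes labelled with fluorescein and Texas red; % of control where 0% means no effect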
# Target sequence (P11308 whole entry, looked up, the tested form may be a part): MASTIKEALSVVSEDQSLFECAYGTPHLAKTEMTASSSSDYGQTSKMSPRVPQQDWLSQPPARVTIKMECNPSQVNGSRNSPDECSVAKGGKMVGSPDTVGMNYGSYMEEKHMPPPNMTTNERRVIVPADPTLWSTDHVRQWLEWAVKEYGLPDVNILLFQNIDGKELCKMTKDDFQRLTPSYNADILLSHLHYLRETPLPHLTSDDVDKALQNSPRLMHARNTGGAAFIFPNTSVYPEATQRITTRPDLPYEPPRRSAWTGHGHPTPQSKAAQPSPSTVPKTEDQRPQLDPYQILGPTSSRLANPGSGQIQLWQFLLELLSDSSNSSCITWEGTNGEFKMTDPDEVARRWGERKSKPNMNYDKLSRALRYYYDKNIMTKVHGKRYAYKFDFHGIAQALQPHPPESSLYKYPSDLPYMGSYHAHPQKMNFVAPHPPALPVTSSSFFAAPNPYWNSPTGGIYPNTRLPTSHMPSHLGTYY
#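 His-tagged ERG Ets domain (1 uM in the protein solution; 300mM KCl, 50mM Tris-HCl, 1mM EDTA, 1mM DTT, pH 7.5) received compound, then a probe mix of 5 nM fluorescein-DNA and 100nM Texas-615-DNA. Fluorescence polarization was read for both dyes.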
# GoLoco inh red – inhibitors of human Gai1-RGS12 GoLoco interaction (red fluorophore) | P63096 | Gai1:RGS12 GoLoco peptide FP, rhodamine, 10 min | Potency, µM (highest dose often 61.6 µM), for the others: top-dose activity, negative = inhibition, most hits filed as inhibitors | actives 0.44% (n = 230,000); active = well fitted inhibition curve with a large enough effect, not every such curve was filed as active; inactive = no such curve, though single readings can be large or run the other way; note: % is set by controls: 0 for no effect and ±100 for the full control effect; nearly all actives have a fitted effect of over 30% in size
# RECQ1 conf – confirmation of human RECQ1 helicase inhibitors; RECQ1 helicase DNA unwinding, fluorescence; shares compounds with RECQ1 inh-1; actives 28% (n = 610); Potency, µM (titrated, usually from 229 µM), without a hit: at the highest dose activity change, negative = inhibition, actives largely listed as inhibitors; AID 2708; note: % is set by controls: 0 for no effect and ±100 for the full control effect; nearly all actives have a fitted effect of over 45% in size
# ADP FP counter – displaces ADP in a fluorescence polarization counter-screen for RECQ1 hits; shares compounds with RECQ1 inh-1; ADP fluorescence polarization displacement counterscreen; Potency, µM (highest dose often 228 µM), for inactives: at the highest dose activity change, negative = inhibition, actives largely listed as inhibitors; actives 27% (n = 530); note: % is set by controls: 0 for no effect and ±100 for the full control effect; nearly all actives have a fitted effect of over 45% in size
# RECQ1 inh-2 – RECQ1 helicase inhibition confirmed, round 2. actives 15% (n = 1,100). Potency, µM (series often up to 119 µM), for inactives: top-dose activity, negative = inhibition, hits mostly inhibitors. shares compounds with RECQ1 inh-1. recombinant RECQ1 DNA unwinding, red fluorescence; note: % is set by controls: 0 for no effect and ±100 for the full control effect; nearly all actives have a fitted effect of over 50% in size
# * = called active by the depositor; i = inactive; u = inconclusive; x = not tested or not shown; ! = repeats disagree; [ ] = another dose, or the depositor's remark. Unless noted, calls come from the whole dose curve; as a rule, active = well fitted curve in the direction sought with a large enough effect; inconclusive = small, poorly fitted or top-dose-only effect, or another doubt; inactive = no such curve, though single readings can be large; an effect the other way counts as inactive or inconclusive. Potency is the fitted concentration of half-maximal effect.
SMILES,TR SRC2 fluor cs,TRb-SRC2 inh,BLM inh,RECQ1 inh-1,ERG-DNA inh,GoLoco inh red,RECQ1 inh-2,others
CCC(Nc1ncnc2ccc(-c3c(C)noc3C)cc12)c1ccccc1 (configuration not stated),-2%,9%,-8%,i,x,x,x,
CCOC(=O)C1=C(N)n2c(s/c(=C/c3ccccc3)c2=O)=C(C(=O)OCC)C1c1ccccc1 (configuration not stated),2%,12%,2%,-5%,x,-6%,x,
N=C1/C(=C\c2ccc(SCc3ccccc3)o2)C(=O)N=C2SC(CC(=O)N3CCOCC3)=NN12,-12%,20%,-23%,u,-2%,24%,-29%,
COC(=O)c1cc2c(-c3ccccc3)cc3ccccn3c-2c1C(=O)OC,-4%,-9%,-17%,u,1%,49%,79µM*,
Cc1cccc(-n2c3nc(=O)[nH]c(=O)c-3cc3cc([N+](=O)[O-])ccc32)c1,-5%,-3%,2%,-16%,7%,-2%,x,
CCOC(=O)c1ccc2c(c1)nc(SCC(=O)c1cc3ccccc3o1)n2CC,9%,1%,-9%,u,u,180%,u,
Cc1ccc(/C=C2\SC(=S)N(Cc3ccccc3)C2=O)o1,1%,21%,-10%,18µM*,21%,124%,x,RECQ1 conf=u;ADP FP counter=34%[91.9 µM]
O=C(CSc1cccc2cccnc12)N/N=C/c1cccc(O)c1,-2%,0%,-6%,-6%,-2%,5%,x,
CCOC(=O)CN1C(=O)S/C(=C/c2ccc3c(c2)n(C)c(=O)n3C)C1=O,-2%,3%,5%,-4%,-4%,4%,x,
C=CCn1c(SCC(=O)NCC2CCCO2)nc2scc(-c3ccco3)c2c1=O (configuration not stated),-1%,-12%,-23%,u,-15%,11%,u,
CCOC(=O)C1=C(N)n2c(s/c(=C\c3ccco3)c2=O)=C(C(=O)OC(C)C)C1c1ccco1 (configuration not stated),7%,13%,-12%,32µM*,-7%,112%,-26%,
CC(C)[C@@H](OCc1ccccc1)[C@H](C)/C=N\OC[C@@H](O)COCc1ccco1,-3%[11.2 µM],-6%[11.2 µM],2%[12.4 µM],i[11.5 µM],x,x,x,
CC(=O)Nc1ccc(-n2nnnc2SCC(=O)Nc2cccc(NC(=O)c3ccco3)c2)cc1,-8%,15%,-23%,u,-9%,34%,u,
Cc1cccn2c(=O)c(-c3nnn[nH]3)cnc12,x,x,3%,x,x,x,x,
Cc1ccc2c(c1)c1nnc(SCC(=O)N3CCCc4ccccc43)nc1n2CC(=O)O,-3%,-3%,-8%,8%,-17%,4%,x,RECQ1 conf=16%;ADP FP counter=u
O=C(Nc1cccc(S(=O)(=O)NC2=NCCC2)c1)c1cc(-c2ccco2)nc2ccccc12,u,14%,10µM*,11µM*,11%,36%,u,RECQ1 conf=14µM*;ADP FP counter=40µM*
C=C(C)C1CCC(C)C(OC(C)=O)C1 (configuration not stated),3%,1%,1%,-10%,x,x,x,
CC(Cc1ccc(O)c(O)c1)C(C)Cc1ccc(O)c(O)c1 (configuration not stated),-3%,0%,-14%,2.2µM*,-17%,-7%,x,RECQ1 conf=45µM*;ADP FP counter=8.9µM*
Cc1cc(=O)oc2cc(O[C@@H]3O[C@H](C(=O)O)[C@@H](O)[C@H](O)[C@H]3O)ccc12,-1%,5%,-4%,0%,x,2%,x,
FC(F)(F)c1cccc(N2CCN(c3nc4ccccc4n4cnnc34)CC2)c1,5%,3%,-11%,x,-2%,x,x,
CC(=O)OCC(NC(=O)C(C)NC(=O)OC(C)(C)C)C1OC(n2ccc(=O)[nH]c2=O)C(OC(C)=O)C1OC(C)=O (configuration not stated),0%,-6%,3%,i,x,x,x,
O=C(O)CC/C(=N/NC(=O)c1cn(-c2ccccc2)nc1-c1ccccc1)C(=O)O,-1%,-11%,7%,i,3%,-5%,x,RECQ1 conf=3%;ADP FP counter=-7%
O=C(O)c1cc(-c2ccc(/C=C3/SC(=S)N(Cc4ccccc4)C3=O)o2)ccc1Cl,u,u,-8%,6.3µM*,u,50%,x,RECQ1 conf=u
COc1ccccc1CCNC(=O)CSc1ccc(-c2ccco2)nn1,-11%,6%,-11%,u,0%,19%,-11%,
Cc1cc(C)c2c(N)c(C(=O)NC3CCCC3)sc2n1,-1%,0%,-5%,i,6%,11%,x,
SMILES,TR SRC2 fluor cs,TRb-SRC2 inh,BLM inh,RECQ1 inh-1,ERG-DNA inh,GoLoco inh red,RECQ1 inh-2,others
CCN(CC)C(=O)c1cn(CCC#N)nc1-c1ccc(F)cc1,-1%,11%,0%,40µM*,-1%,0%,3%,
Cc1cc(O)ccc1N=Cc1c(C(F)(F)F)[nH][nH]c1=O,32µM*[fluorescent],6.3µM*,-10%,8.9µM*,6.3µM*,7.1µM*,-7%,RECQ1 conf=0%[114 µM];ADP FP counter=6.3µM*
COc1ccc(NC(=O)CSc2nc(O)cc(=O)n2-c2ccccc2OC)cc1,-3%,10%,-25%,u,-1%,24%,-18%,
O=C1/C(=C\c2cccc(O)c2O)SC(=S)N1Cc1ccccc1,x,x,-17%,x,70%,x,x,
Cc1cccc(C(=O)N=c2c(C#N)cc3c(=O)n4cccc(C)c4nc3n2Cc2ccco2)c1,-17%,4%,-27%,u,-1%,82%,-20%,
CCOc1ccc(/C=N/NC(=O)c2cc(-c3ccco3)nc3ccccc23)cc1,1%,3%,-5%,0%,14%,8%,x,
CC(C)=C1C(=O)NN(c2cccc(Cl)c2)C1=O,-8%,2%,1%,u,-3%,1%,x,
CCn1c(SCC(=O)c2cc(C)n(CC3CCCO3)c2C)nc2ccccc21 (configuration not stated),-3%,-2%,-17%,40µM*,-5%,10%,-7%,
COc1cccc(-n2c(C)c3c(OC)cccc(=O)c3c2C)c1,1%,3%,-8%,-11%,1%,24%,x,
O=C(O)c1ccc(NC2=C(Cl)C(=O)c3ccccc3C2=O)cc1,-5%,7%,-20%,0%,4%,-14%,x,
CC(=O)O[C@H]1CC[C@H]2[C@@H]3CCc4cc(O)ccc4[C@H]3CC[C@]12C,-2%,4%,-3%,-16%,21%,-14%,x,

# Screens (PubChem BioAssay)
